The targets below were run with C#CCNC(=O)CCSSCCC(=O)NCCc1ccc(C=O)c(C=O)c1 (assay: lysine labeling ratio R10:1 (500 µM / 50 µM probe), SILAC-ABPP in living cells; higher = lower intrinsic lysine reactivity toward the probe, active = 2 or less). Settings: HeLa; probe concentrations 500 vs 50 µM.
Outline: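 The two probe levels, 50 µM and 500 µM, of an alkyne-tagged, disulfide-linked lysine probe were applied to living light and heavy SILAC HeLa cells in PBS at room temperature, and the labels were run in both forward and reverse orientation. Mixed lysates underwent biotin-azide click chemistry, trypsin digestion, neutravidin capture, DTT release and alkylation before LC-MS/MS on a TIMS-TOF Pro. R is the filtered median high-probe/low-probe MS1 peptide ratio for each lysine, summarised as the median over forward and reverse replicates. Nothing above 20 is reported; such values are set to 20.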

Chain of UniProt P54826 (P54826 whole entry): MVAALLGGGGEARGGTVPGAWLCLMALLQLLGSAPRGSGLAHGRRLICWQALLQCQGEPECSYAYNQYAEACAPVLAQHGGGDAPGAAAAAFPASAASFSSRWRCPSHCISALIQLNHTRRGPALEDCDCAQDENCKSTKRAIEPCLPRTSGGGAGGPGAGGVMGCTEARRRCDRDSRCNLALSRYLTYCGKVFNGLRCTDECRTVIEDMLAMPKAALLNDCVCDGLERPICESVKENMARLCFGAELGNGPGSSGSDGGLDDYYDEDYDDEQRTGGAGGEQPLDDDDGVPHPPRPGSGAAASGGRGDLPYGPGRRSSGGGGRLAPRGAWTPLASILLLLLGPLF
Chain of UniProt P78371 (P78371 whole entry): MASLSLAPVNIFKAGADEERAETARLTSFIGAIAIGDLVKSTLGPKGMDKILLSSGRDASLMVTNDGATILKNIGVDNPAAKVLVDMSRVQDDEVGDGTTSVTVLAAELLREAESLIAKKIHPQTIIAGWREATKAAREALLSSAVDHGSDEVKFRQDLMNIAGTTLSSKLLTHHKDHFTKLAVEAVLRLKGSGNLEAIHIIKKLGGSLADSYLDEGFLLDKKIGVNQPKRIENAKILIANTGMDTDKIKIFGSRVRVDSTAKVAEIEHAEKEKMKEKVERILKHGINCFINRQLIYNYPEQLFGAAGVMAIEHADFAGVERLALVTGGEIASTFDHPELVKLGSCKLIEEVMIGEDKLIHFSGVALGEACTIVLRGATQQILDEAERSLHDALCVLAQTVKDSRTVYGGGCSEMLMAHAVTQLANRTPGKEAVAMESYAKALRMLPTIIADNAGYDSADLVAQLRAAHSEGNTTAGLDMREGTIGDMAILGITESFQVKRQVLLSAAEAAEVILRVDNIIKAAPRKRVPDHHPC
Chain of UniProt P35579 (P35579 whole entry): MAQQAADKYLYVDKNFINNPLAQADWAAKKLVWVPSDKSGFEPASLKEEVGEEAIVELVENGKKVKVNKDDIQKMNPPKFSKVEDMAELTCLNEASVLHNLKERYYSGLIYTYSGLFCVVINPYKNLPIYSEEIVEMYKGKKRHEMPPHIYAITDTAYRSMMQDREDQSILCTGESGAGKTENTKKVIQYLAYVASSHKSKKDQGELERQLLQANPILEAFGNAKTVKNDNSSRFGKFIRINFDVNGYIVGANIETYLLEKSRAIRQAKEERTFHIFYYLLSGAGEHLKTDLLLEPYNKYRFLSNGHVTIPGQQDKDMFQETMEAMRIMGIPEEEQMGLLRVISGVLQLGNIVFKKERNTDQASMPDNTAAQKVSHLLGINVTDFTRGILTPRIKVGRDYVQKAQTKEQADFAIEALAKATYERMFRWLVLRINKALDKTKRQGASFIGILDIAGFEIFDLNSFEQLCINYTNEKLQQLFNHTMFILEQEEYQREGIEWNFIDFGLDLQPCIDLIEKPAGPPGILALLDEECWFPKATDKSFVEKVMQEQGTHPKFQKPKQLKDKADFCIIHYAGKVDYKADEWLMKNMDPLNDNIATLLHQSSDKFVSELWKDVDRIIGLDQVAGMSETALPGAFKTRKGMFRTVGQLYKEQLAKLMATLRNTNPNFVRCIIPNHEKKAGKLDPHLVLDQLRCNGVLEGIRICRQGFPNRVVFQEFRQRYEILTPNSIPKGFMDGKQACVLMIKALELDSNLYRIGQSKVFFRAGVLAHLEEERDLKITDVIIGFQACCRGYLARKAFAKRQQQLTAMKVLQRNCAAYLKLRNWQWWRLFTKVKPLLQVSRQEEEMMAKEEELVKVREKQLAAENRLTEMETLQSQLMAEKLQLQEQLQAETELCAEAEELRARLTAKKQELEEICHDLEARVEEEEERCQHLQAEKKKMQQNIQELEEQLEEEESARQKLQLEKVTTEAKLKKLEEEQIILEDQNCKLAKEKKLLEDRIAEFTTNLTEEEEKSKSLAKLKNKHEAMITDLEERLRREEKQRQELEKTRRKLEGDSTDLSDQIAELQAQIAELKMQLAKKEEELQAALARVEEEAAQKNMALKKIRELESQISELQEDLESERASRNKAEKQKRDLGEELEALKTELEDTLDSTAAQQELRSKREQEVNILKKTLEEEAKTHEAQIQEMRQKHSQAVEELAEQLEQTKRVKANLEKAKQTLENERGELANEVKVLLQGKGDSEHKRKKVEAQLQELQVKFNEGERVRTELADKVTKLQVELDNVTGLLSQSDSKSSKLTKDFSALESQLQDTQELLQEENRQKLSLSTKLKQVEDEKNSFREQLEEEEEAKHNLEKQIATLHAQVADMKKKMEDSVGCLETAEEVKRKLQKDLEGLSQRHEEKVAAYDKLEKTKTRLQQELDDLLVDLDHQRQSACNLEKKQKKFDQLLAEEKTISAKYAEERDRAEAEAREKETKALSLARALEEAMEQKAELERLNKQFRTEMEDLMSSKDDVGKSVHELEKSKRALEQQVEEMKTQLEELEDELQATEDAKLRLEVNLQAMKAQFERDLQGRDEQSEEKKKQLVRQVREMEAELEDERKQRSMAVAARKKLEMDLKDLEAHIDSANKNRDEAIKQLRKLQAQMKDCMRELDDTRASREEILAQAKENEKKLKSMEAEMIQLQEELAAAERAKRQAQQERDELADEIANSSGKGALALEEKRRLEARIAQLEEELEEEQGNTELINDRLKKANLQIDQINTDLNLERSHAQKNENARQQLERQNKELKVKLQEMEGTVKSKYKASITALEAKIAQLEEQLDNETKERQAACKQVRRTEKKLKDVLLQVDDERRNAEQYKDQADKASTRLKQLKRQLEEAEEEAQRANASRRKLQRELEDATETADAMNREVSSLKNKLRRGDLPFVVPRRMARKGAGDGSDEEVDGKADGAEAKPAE
Chain of UniProt Q15907 (Q15907 whole entry): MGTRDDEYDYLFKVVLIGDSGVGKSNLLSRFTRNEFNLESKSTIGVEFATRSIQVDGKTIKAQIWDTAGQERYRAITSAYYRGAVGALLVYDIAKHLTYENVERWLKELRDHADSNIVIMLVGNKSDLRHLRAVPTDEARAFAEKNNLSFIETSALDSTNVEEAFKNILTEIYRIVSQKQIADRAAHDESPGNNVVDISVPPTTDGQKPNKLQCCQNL
Chain of UniProt O95197 (O95197 whole entry): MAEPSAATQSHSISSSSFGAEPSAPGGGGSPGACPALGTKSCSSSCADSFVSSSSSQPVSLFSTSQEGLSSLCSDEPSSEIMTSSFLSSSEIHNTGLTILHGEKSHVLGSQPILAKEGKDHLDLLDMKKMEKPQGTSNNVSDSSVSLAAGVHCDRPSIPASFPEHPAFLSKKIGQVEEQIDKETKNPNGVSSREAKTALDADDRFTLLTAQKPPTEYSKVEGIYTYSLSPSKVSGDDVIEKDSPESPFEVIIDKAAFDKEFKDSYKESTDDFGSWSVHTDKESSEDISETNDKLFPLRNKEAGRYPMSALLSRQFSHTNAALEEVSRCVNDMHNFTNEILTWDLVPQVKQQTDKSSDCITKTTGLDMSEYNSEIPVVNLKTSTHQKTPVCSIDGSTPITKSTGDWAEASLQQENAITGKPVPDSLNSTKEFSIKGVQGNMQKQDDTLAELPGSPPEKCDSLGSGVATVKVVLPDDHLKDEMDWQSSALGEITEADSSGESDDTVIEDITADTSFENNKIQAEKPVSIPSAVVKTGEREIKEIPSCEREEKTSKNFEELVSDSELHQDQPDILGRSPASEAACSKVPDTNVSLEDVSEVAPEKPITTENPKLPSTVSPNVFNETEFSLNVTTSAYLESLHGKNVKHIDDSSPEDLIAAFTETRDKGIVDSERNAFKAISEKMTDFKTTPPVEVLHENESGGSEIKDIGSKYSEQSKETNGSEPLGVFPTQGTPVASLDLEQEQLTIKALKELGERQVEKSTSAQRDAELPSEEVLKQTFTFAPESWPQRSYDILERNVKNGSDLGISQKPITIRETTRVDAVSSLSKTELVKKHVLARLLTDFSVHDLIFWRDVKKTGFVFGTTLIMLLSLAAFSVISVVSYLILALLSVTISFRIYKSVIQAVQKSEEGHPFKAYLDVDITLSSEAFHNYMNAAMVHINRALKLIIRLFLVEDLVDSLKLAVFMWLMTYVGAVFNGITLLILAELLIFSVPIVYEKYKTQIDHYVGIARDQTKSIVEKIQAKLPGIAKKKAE
Chain of UniProt Q9NX63 (Q9NX63 whole entry): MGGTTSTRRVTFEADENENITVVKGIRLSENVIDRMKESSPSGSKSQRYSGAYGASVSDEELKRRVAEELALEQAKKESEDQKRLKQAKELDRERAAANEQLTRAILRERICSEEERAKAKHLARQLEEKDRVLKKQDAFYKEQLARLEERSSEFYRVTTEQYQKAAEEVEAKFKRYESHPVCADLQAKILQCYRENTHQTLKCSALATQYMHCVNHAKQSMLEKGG
Chain of UniProt P63218 (P63218 whole entry): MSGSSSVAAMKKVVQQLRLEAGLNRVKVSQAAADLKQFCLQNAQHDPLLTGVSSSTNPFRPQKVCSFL
Chain of UniProt P05186 (P05186 whole entry): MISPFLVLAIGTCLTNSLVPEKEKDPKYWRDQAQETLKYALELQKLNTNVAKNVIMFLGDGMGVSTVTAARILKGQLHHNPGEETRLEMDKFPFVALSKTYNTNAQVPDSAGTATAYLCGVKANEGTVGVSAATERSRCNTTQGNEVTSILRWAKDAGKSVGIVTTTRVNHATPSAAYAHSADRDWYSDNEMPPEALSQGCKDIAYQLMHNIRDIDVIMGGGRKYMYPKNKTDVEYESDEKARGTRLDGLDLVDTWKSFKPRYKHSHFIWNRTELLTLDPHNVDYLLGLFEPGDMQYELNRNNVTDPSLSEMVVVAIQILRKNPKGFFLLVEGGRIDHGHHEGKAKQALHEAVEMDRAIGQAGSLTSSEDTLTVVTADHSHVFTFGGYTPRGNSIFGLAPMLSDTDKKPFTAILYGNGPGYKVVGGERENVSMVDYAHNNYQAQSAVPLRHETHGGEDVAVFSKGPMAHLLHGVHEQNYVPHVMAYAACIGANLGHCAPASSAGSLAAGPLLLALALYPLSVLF

Row | Target | lysine labeling ratio R10:1
1 | SPTAN1 (lysine site: K190) (UniProt Q13813) | 4.11 (inactive)
2 | CCT2 (lysine site: K154) (UniProt P78371) | 3.78 (inactive)
3 | RAB11B (lysine site: K179) (UniProt Q15907) | 3.25 (inactive)
4 | VIM (lysine site: K168) (UniProt P08670) | 3.85 (inactive)
5 | UniProt P05186 (lysine site: K74) | 6.22 (inactive)
6 | CD46 (lysine site: K224) (UniProt P15529) | 6.48 (inactive)
7 | UniProt Q13765 (lysine site: K82) | 3.23 (inactive)
8 | IARS (lysine site: K132) (UniProt P41252) | 1.68 (active)
9 | MET (lysine site: K380) (UniProt P08581) | 1.21 (active)
10 | UniProt Q9BZM4 (lysine site: K148) | 2.1 (inactive)
11 | HNRNPU (lysine site: K697) (UniProt Q00839) | 0.915 (active)
12 | MYH9 (lysine site: K1338) (UniProt P35579) | 1.98 (active)
13 | EPRS (lysine site: K498) (UniProt P07814) | 2.78 (inactive)
14 | IMPDH2 (lysine site: K422) (UniProt P12268) | 1.55 (active)
15 | LNPEP (lysine site: K626) (UniProt Q9UIQ6) | 0.72 (active)
16 | BASP1 (lysine site: K143) (UniProt P80723) | 3.54 (inactive)
17 | CHCHD3 (lysine site: K86) (UniProt Q9NX63) | 0.99 (active)
18 | UniProt P46781 (lysine site: K30) | 1.01 (active)
19 | AHNAK (lysine site: K130) (UniProt Q09666) | 1.37 (active)
20 | AGRN (lysine site: K383) (UniProt O00468) | 12.9 (inactive)

Row | Target | lysine labeling ratio R10:1
21 | PSMA4 (lysine site: K210) (UniProt P25789) | 1.69 (active)
22 | UniProt Q8WXI7 (lysine site: K13714) | 7.68 (inactive)
23 | UniProt P06576 (lysine site: K522) | 3.5 (inactive)
24 | GANAB (lysine site: K48) (UniProt Q14697) | 3.47 (inactive)
25 | UniProt Q8WXI7 (lysine site: K10462) | 1.27 (active)
26 | UniProt Q16790 (lysine site: K133) | 8.23 (inactive)
27 | PLXNA2 (lysine site: K820) (UniProt O75051) | 5.38 (inactive)
28 | UniProt P62258 (lysine site: K12) | 7.18 (inactive)
29 | UniProt Q15149 (lysine site: K630) | 7.1 (inactive)
30 | GAS1 (lysine site: K192) (UniProt P54826) | 1.34 (active)
31 | CCT2 (lysine site: K250) (UniProt P78371) | 1.5 (active)
32 | TUBA1A (lysine site: K336) (UniProt Q71U36) | 2 (active)
33 | UniProt Q8WXI7 (lysine site: K12623) | 3.22 (inactive)
34 | UniProt P63218 (lysine site: K12) | 5.18 (inactive)
35 | UniProt P21589 (lysine site: K326) | 1.17 (active)
36 | GAS1 (lysine site: K137) (UniProt P54826) | 3.54 (inactive)
37 | RTN3 (lysine site: K998) (UniProt O95197) | 4.14 (inactive)
38 | GAPDH (lysine site: K227) (UniProt P04406) | 1.76 (active)
39 | HNRNPA1 (lysine site: K113) (UniProt P09651) | 4.81 (inactive)
40 | UGDH (lysine site: K107) (UniProt O60701) | 1.1 (active)
